Results published in PubChem BioAssay AID624117 (National Center for Advancing Translational Sciences (NCATS), 2012).
Records with an inconclusive call do not appear. Calls of active or inactive are those of the source. Calls come from the whole dose curve; as a rule, active = well fitted curve in the direction sought with a large enough effect; inconclusive = small, poorly fitted or top-dose-only effect, or another doubt; inactive = no such curve, though single readings can be large or run the other way.

Assay: qHTS Assay for Rab9 Promoter Activators: Hit Validation Using Renilla Luciferase Read-Out
Source text: Niemann Pick Type C (NPC) is a rare neurodegenerative lipidosis that is characterized by lipid storage in the endosomal/lysosomal system. Treatment modalities for this devastating disease are currently non-existent due to the severe obstacles associated with accessing the central nervous system with proteins or genes. The majority of mutations causing NPC disease are missense mutations that are distributed throughout the length of the NPC1 protein, with the most prevalent being the I1061T allele. Although NPC1 mutant proteins may be functional, they are typically trapped in the ER due to misfolding. […] We have developed and optimized a cell based renilla luciferase reporter assay in 1536 well format for the identification of up-regulators of the mutant NPC1 promoter. This assay presents data on the validation of hits from the primary screen, which used a firefly luciferase read-out. NIH Chemical Genomics Center [NCGC] NIH Molecular Libraries Probe Production centers Network [MLPCN] MLPCN Grant: MH089375 Assay Submitter (PI): Yiannis A. Ioannou
Huh7 cells stably expressing NPC promoter-luciferase will be seeded at 1,500 cells/well in 5 uL in 1,536-well white opaque plates with 23 nL/well of compound in DMSO solution. The assay plates will be incubated at 37 deg C for 24 hours, after which 3 uL/well BriteLite plus luciferase detection reagent mixture (Perkin Elmer) will be added. Luminescence signal will be measured in a ViewLux plate reader (Perkin Elmer) after a 10 minute incubation at the room temperature.

SMILES | outcome
CN1CCc2cc3c(c4c2C1Cc1ccccc1-4)OCO3 (stereo not given) | inactive
Cc1cccn2c(NCC3CCCO3)c(C(C)C)nc12 (stereo not given) | inactive
O=C1c2ccccc2C(=O)N1Cc1nc2ccccc2c(=O)n1-c1cccnc1 | inactive
CCC(=NCc1cccnc1)c1c(O)n(-c2ccccc2)c(=O)[nH]c1=O | inactive
COc1cccc(CCNCc2ccc(SC)cc2)c1 | inactive
